# Bioassay records as filed in PubChem BioAssay.
# Compounds with a hit are over-represented: about 2.1% of the library has one in this group of screens.
# IDE inh – inhibits human insulin-degrading enzyme in HEK cells; actives 0.41% (n = 320,000); inhibition, % at 5.59 µM; P14735; FAbetaB cleavage, fluorescence polarization;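 active = percent inhibition above the average of all tested compounds plus 3 SD, set per screening campaign, cut at about 16% in these data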;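 also: IDE supplied by intact live HEK cells; FP after avidin binding of uncleaved biotin substrate so inhibition keeps polarization high; 0% = DMSO wells and 100% = 60 µM reference IDE inhibitor Ii1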
# HDAC3 inhib – human HDAC3 inhibition; inhibition, % at 8.3 µM; actives 0.15% (n = 320,000); AID 2718; O15379; recombinant HDAC3, fluorogenic peptide/trypsin coupled, fluorescence; in the data active = inhibition above about 26%, passing the limit was not always enough
# IDE cell activ – IDE (human) activation, cell-based; HEK cells, FAbeta-B cleavage, fluorescence polarization; 0% vehicle, 100% cell-free pure enzyme wells; activation, % at 5.96 µM; actives 0.073% (n = 340,000); AID 493087;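 active = activation above the mean of all tested compounds plus 3 SD, set per screening campaign, cut at about 17% in these data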
# SUMO Mot1 rescue – SUMOylation pathway inhibition by Mot1-301 growth rescue; S. cerevisiae Mot1-301 growth rescue, ATP luminescence, 38.5C; percent above DMSO median, 100 means doubled; growth rescue, % at 18.8 µM; actives 1% (n = 320,000); AID 2716;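 active = every valid replicate shows activation above 250% relative to neutral control wells; inactive = the rest, any valid replicate at or below 250%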;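 also: OY570 slx delta 5 strain wells were the positive control but not used for scaling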
# LANA-H2A inh – blocks KSHV LANA binding to histone H2A/H2B; Q9QR71; cell-free LANA-H2A/H2B peptide, fluorescence polarization; inhibition, % (concentration not given with the values); actives 0.6% (n = 320,000); AID 2629; in the data active = inhibition mostly above about 10%, no sharp cut-off; inactive = mostly below about 6.7%
# Yeast Mot1 SUMO – SUMO pathway inhibitors in yeast Mot1-301 growth | shares compounds with SUMO Mot1 rescue | 2,300 tested, under 10 active | growth activity, percent, % at 42 µM | S. cerevisiae Mot1-301 galactose growth, ATP luminescence, 24 h; -100 = growth of slx-deleted rescue strain;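 active = Signal drops as the depositor expects, and the fitted half-maximal dose is no more than ten times the top valid tested dose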;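 also: more negative values mean stronger growth rescue toward the control strain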
# Active calls of the source: *; . = no result shown; + = active, no number; [ ] = remark or other dose.
SMILES,IDE inh,HDAC3 inhib,IDE cell activ,SUMO Mot1 rescue,LANA-H2A inh,Yeast Mot1 SUMO
COc1ccc(N2C(=O)CSC2c2ccc(F)cc2)cc1 (stereo not given),-1.1,-2.7,2.5,-1.8,0.2,.
O=C(Nc1nnc(-c2ccco2)o1)c1ccc(S(=O)(=O)N2CCCC2)cc1,-2.8,.,0.5,473.7*,-3.0,-0.4
O=C(c1ccc([N+](=O)[O-])cc1)N1CCN(c2ncc(Br)cn2)CC1,2.4,-1.8,-0.9,656.3*,-0.9,0.4
COc1ccc(C(=N/O)/C(=N/O)c2ccc(OC)cc2)cc1,-3.0,12.5,1.4,-8.5,-5.6,.
Cc1ccc(S(=O)(=O)N(C)C)cc1NC(=O)COC(=O)COc1ccc2c(c1)CCC2,4.6,12.8,-2.2,25.4,-2.3,.
N#C/C(=C\c1cc([N+](=O)[O-])c(N2CCOCC2)cc1N1CCOCC1)c1nc2ccccc2[nH]1,-2.0,1.2,2.0,361.2*,-0.9,1.5
CC(C)N(C(=S)Nc1cccc(S(=O)(=O)N(C)C)c1)c1ccccc1,4.7,.,1.3,453.6*,4.1,0.5
Cc1n[nH]c(=O)c2c(NC(=O)COC(=O)Cc3ccc(Cl)cc3Cl)oc(C)c12,-0.4,10.0,-5.6,535.3*,2.8,0.5[21 µM]
COCc1cc(CN(C)C(=O)C2CCC(=O)N(Cc3cccc(OC)c3)C2)[nH]n1 (stereo not given),1.9,-1.3,2.5,14.0,6.2,.
CCN1C(=NCc2ccco2)N[C@@H](c2cccc(F)c2)C(C(=O)OC)=C1C,2.9,13.9,-1.6,-4.4,-1.5,.
COc1ccc(N2CCN(CCCNC(=O)CCCn3c(=O)[nH]c4ccsc4c3=O)CC2)cc1,-6.4,7.5,3.8,-12.5,-3.1,.
COC(=O)C12CCC3(SCCS3)C(C(=O)OC)(CCC13SCCS3)C2,12.2,1.3,1.4,522.7*,-0.4,-0.4
CCNC(=O)/C(C#N)=C/c1c(N2CCN(c3ccccc3)CC2)nc2ccccn2c1=O,.,-26.0,-2.0,7.4,-0.2,.
CSc1cccc(NC(=S)N2CCC(c3ccccc3)C2)c1 (stereo not given),3.6,-5.1,1.8,36.7,-7.0,.
c1ccc2c(c1)OCCOCCOc1ccccc1OCCOCCO2,0.4,-3.5,3.3,734.9*,-2.6,0.8
O=c1/c(=C/c2ccccn2)sc2nc3ccccc3n12,-1.0,.,3.0,-15.0,.,.
C[C@H](NC(=O)c1[nH]cnc1C(=O)Nc1ccc(CNC(=O)OC(C)(C)C)cc1)C(=O)OCc1ccccc1,0.1,3.8,7.2,1.7,0.1,.
CCCCOC(=O)c1ccc(NC(=O)C(=O)CC(=O)c2ccc(OC)cc2)cc1,-0.6,1.1,-1.8,-3.3,-1.5,.
O=C(COc1coc(CN2CCc3ccccc32)cc1=O)Nc1cccc(F)c1,0.9,6.6,3.9,0.4,2.8,.
COc1ccc(C2=NN(C(=S)Nc3ccccc3)C(c3ccccc3)C2)cc1 (stereo not given),7.7,11.3,1.7,+,0.8,-0.9
COc1ccc(CCNc2oc(-c3ccc(OC)c(OC)c3)nc2C#N)cc1,0.4,1.6,4.5,-0.9,-0.9,.
COc1ccccc1C(=O)C1CCCN(C(=O)c2cnn(C(C)C)c2)C1 (stereo not given),1.2,9.3,1.8,-10.1,-1.9,.
Cc1ccc(CNS(=O)(=O)c2ccc3c(c2)NC(=O)C(C)S3)cc1 (stereo not given),1.0,4.2,9.5,5.6,5.4,.
O=c1nc(-c2ccccc2)cn[nH]1,4.1,6.5,0.7,569.5*,2.0,0.5
NNC(=O)c1csc(-c2cccc(C(F)(F)F)c2)n1,-2.9,7.6,5.3,-12.7,1.4,.
COc1ccc(C(=O)O)cc1S(=O)(=O)NCCN(C)C,1.0,.,6.5,824.4*,2.1,0.1
CCCCS(=O)(=O)C(=C1Nc2ccccc2N1)S(=O)(=O)CCCC,4.4,-1.2,2.8,-2.4,3.5,.
Cc1nn(CC(=O)Nc2ccccn2)c(C)c1[N+](=O)[O-],7.0,5.3,5.0,423.8*,3.4,0.2
